Key:
Assay in all cases: DAPPL (digital affinity profiling via proximity ligation, sequencing); 10 mM Tris-HCl pH 7.5, 50 mM NaCl, 1 mM DTT, 4% glycerol, room temperature, 30 min; GST-TFs on glutathione beads, 16-mer random dsDNA library, 0.1% formaldehyde crosslink after washing; high values mean tight binding
FEV = target: T1, FEV (Homo sapiens, UniProt Q99581 1-238); settings: protein: recombinant; tags: N-terminal GST; dsDNA, one strand shown
T1 sequence: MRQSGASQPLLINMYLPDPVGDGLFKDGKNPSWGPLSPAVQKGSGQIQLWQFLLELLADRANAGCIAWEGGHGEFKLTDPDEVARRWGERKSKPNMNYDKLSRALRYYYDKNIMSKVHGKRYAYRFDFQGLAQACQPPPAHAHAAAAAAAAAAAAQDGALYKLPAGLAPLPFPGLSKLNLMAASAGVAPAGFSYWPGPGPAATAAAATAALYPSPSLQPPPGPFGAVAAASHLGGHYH
Method in brief: (§1)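 In yeast, human transcription factors were expressed with a GST fusion, then pulled down on glutathione beads and given DNA barcodes. Pooled with a tag-only sample, they were exposed to 200 nmole of a 16-mer random double-stranded DNA library (Tris/NaCl/DTT/glycerol buffer, room temperature, 30 min), washed, crosslinked with 0.1% formaldehyde, proximity-ligated using BsaI/T4 ligase for 1 h at 37 °C, PCR-amplified and read on an Illumina NextSeq500. Each hexamer's frequency of reads for a factor, divided by the matching frequency for the tag-only sample, gives the binding signal.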

ETV5 = ETV5 (Homo sapiens, UniProt P41161 1-510); settings: protein: recombinant; tags: N-terminal GST; dsDNA, one strand shown
Method in brief: as §1

HSF1 = HSF1 (Homo sapiens, UniProt Q00613 1-529); settings: protein: recombinant; tags: N-terminal GST; chain copies: 3; dsDNA, one strand shown
Method in brief: as §1

SPIC = target: T2, SPIC (Homo sapiens, UniProt Q8N5J4 1-248); settings: protein: recombinant; tags: N-terminal GST; dsDNA, one strand shown
T2 sequence: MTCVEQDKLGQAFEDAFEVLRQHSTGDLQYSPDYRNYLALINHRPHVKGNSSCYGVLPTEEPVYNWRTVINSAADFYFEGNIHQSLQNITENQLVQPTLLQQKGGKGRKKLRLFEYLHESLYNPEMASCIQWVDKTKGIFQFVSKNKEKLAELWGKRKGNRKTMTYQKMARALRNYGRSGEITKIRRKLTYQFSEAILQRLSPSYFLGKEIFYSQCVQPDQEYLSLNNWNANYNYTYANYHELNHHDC
Method in brief: as §1

ELF4 = ELF4 (Homo sapiens, UniProt Q99607 1-663); settings: protein: recombinant; tags: N-terminal GST; dsDNA, one strand shown
Method in brief: as §1

ELK4 = target: T3, ELK4 (Homo sapiens, UniProt P28324-2 1-405); settings: protein: recombinant; tags: N-terminal GST; dsDNA, one strand shown
T3 sequence: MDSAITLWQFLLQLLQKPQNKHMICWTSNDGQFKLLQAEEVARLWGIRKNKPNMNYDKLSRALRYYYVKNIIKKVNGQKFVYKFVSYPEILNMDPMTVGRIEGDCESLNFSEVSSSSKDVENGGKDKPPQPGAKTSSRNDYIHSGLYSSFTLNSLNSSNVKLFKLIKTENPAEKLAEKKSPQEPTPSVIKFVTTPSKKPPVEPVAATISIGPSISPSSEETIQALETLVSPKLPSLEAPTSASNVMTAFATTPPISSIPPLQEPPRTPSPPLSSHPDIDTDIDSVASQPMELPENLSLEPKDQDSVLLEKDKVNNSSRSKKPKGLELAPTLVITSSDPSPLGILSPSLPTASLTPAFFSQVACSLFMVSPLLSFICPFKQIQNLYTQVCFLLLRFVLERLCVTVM
Method in brief: as §1

ETV2 = target: T4, ETV2 (Homo sapiens, UniProt O00321 1-342); settings: protein: recombinant; tags: N-terminal GST; dsDNA, one strand shown
T4 sequence: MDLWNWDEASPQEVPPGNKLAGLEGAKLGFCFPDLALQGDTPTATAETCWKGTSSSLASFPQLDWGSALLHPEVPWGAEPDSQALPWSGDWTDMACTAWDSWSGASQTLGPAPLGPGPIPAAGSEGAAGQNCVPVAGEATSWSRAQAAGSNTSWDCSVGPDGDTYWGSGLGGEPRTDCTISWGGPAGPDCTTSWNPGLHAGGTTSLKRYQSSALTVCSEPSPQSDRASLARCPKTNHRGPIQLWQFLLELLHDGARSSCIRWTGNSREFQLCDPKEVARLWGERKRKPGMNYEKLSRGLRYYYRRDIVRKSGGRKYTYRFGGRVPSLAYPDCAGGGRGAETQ
Method in brief: as §1

ELF3 = target: T5, ELF3 (Homo sapiens, UniProt P78545 1-371); settings: protein: recombinant; tags: N-terminal GST; dsDNA, one strand shown
T5 sequence: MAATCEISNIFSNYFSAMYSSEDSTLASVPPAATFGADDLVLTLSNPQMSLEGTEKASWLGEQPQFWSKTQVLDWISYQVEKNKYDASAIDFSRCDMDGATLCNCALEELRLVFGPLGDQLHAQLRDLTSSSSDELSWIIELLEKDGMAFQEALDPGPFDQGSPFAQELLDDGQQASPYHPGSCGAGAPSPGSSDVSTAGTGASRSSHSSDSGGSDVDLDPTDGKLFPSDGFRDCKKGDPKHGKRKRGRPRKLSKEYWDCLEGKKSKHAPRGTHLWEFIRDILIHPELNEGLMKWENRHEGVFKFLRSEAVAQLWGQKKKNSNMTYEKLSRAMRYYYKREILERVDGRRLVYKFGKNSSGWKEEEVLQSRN
Method in brief: as §1

CRX = CRX (Homo sapiens, UniProt O43186 1-299); settings: protein: recombinant; tags: N-terminal GST; dsDNA, one strand shown
Method in brief: as §1

ETV1 = ETV1 (Homo sapiens, UniProt P50549 1-477); settings: protein: recombinant; tags: N-terminal GST; dsDNA, one strand shown
Method in brief: as §1

Chain of ETV5 (P41161 whole entry): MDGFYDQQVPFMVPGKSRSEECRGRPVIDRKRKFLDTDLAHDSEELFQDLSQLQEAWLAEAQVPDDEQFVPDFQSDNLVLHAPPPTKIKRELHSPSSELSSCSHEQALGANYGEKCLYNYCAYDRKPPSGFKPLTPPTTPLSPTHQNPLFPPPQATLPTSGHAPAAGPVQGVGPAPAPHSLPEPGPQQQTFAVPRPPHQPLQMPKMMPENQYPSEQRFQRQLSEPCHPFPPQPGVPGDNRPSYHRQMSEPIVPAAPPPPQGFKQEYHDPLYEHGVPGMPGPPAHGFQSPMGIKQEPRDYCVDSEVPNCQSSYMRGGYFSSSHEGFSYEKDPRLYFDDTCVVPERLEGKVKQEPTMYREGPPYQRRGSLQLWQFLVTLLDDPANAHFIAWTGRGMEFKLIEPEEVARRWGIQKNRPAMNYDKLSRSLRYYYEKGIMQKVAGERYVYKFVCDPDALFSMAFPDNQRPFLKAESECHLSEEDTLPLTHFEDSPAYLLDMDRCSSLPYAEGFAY
Chain of CRX (O43186 whole entry): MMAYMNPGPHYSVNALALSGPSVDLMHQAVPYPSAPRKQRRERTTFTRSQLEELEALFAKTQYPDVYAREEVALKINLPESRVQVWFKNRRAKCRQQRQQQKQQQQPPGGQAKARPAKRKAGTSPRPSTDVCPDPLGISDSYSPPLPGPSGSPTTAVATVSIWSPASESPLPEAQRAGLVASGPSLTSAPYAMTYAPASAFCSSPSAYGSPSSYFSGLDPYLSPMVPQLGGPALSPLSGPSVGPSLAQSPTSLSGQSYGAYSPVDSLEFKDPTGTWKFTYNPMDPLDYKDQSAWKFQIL
Chain of ELF4 (Q99607 whole entry): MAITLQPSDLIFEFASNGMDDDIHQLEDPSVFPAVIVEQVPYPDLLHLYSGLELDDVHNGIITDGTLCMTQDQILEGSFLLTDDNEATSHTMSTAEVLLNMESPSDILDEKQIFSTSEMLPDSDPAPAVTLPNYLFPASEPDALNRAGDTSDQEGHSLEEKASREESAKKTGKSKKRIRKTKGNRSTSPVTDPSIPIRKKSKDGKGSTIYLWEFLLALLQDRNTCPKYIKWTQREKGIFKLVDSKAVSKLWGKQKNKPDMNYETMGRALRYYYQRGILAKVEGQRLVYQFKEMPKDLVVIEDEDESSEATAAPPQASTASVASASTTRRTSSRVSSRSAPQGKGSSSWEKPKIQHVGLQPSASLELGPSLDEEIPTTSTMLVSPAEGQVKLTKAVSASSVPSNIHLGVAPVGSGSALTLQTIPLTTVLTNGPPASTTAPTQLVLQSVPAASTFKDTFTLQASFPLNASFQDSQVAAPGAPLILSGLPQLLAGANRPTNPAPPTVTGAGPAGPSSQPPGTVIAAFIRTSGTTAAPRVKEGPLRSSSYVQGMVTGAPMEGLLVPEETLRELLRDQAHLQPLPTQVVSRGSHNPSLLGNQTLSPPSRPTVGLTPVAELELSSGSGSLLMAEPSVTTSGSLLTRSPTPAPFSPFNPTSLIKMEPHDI
Chain of ETV1 (P50549 whole entry): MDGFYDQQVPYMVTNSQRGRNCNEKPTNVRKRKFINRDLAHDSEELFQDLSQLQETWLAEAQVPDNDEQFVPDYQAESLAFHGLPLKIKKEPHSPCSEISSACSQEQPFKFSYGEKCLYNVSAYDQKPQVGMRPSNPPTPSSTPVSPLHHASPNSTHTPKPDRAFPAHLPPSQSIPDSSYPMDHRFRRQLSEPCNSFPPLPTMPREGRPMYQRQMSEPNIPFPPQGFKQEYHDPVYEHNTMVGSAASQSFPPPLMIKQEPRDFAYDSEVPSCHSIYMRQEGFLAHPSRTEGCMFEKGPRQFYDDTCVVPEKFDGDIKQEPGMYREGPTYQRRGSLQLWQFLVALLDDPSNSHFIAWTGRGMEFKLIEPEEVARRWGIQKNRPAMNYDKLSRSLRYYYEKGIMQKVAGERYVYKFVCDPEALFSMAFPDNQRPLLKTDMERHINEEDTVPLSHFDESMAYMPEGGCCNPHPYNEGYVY
Chain of HSF1 (Q00613 whole entry): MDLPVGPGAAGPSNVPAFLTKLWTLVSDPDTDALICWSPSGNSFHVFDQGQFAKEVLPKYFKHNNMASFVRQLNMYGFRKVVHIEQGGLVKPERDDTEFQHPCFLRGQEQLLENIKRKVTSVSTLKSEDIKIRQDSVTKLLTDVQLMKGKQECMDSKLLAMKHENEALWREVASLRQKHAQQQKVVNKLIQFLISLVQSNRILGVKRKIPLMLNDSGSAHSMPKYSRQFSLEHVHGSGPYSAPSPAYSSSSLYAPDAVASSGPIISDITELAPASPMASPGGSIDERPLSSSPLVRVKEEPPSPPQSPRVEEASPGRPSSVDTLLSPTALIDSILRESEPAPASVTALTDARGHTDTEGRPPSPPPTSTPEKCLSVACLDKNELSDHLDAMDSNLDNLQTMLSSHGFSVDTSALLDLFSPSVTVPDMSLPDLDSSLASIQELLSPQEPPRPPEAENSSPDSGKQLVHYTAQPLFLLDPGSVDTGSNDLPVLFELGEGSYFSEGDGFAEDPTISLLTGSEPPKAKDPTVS

## CTTCCT
FEV
  binding signal: 2.94 fold enrichment (6-mer frequency, TF over GST control)
ETV5
  binding signal: 3.4 fold enrichment (6-mer frequency, TF over GST control)
HSF1
  binding signal: 1.4 fold enrichment (6-mer frequency, TF over GST control)
SPIC
  binding signal: 3.47 fold enrichment (6-mer frequency, TF over GST control)
ELF4
  binding signal: 2.83 fold enrichment (6-mer frequency, TF over GST control)
ELK4
  binding signal: 2.83 fold enrichment (6-mer frequency, TF over GST control)
ETV2
  binding signal: 3.38 fold enrichment (6-mer frequency, TF over GST control)
ELF3
  binding signal: 2.95 fold enrichment (6-mer frequency, TF over GST control)
CRX
  binding signal: 1.19 fold enrichment (6-mer frequency, TF over GST control)
ETV1
  binding signal: 3.18 fold enrichment (6-mer frequency, TF over GST control)

Reference: article PMC7862700, “An all-to-all approach to the identification of sequence-specific readers for epigenetic DNA modifications on cytosine”
